# Assay results reported in PubChem BioAssay (NCATS).
# Inconclusive results are not listed. Calls of active or inactive are those of the source. Unless noted, calls come from the whole dose curve; as a rule, active = well fitted curve in either direction with a large enough effect (not every such curve was filed as active); inconclusive = small, poorly fitted or top-dose-only effect, or another doubt; inactive = flat fitted curve, though single readings scatter.
# Tests used:
# [1] = biological target: Glucocorticoid receptor (Homo sapiens) (UniProt P04150); assay: GR-GFP Redistribution (AID 450;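 active = compounds whose dose series gives a full or clear partial fitted curve of increased nuclear translocation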; note: potency is the fitted concentration of half-maximal effect); conditions: U2OS GR-GFP nuclear translocation, laser cytometry, 2 h
# [2] = biological target: Mitogen-activated protein kinase 10 (Mus musculus) (UniProt Q61831); assay: JNK3 AlphaScreen Assay (AID 530);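 note: kinase came from lysate of stimulated human HepG2 cells; signal reports phosphorylation of biotinylated GST-cJun 1-79 at Ser73 with 10 µM ATP; % is set by controls: 0 for no effect and ±100 for the full control effect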
# In short: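 Pre-activated (IL-1β/TNFα) JNK3 in HepG2 lysates phosphorylates biotin-GST-cJun(1-79), 10 uM ATP; anti-phospho-cJun(Ser73) AlphaScreen read at room temperature, pH 7.6 Tris buffer. Compounds pre-incubated 15 min as titrations.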
# [3] = biological target: 3',5'-cyclic-AMP phosphodiesterase 4B (Homo sapiens) (UniProt Q07343); assay: qHTS Assay for Inhibitors of PDE-IV (AID 607; active = well fitted activation curve with a large enough effect in the main read-out, with a control signal flat, not every such curve was filed as active; note: % of control where 0% means no effect)
# In short: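 Cell-based read-out of cAMP via a modified cyclic nucleotide-gated channel and membrane potential dye (535/590 nm) in HEK293 cells expressing PDE4 endogenously. Compounds tested up to 22.9 uM final; 100 uM RO 20-1724 reference.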
# [4] = biological target: Cytochrome P450 3A4 (Homo sapiens) (UniProt P08684); assay: qHTS Assay for Inhibitors and Substrates of Cytochrome P450 3A4 (AID 884; active = well fitted curve in the direction sought with a large enough effect; an effect the other way counts as inactive or inconclusive; note: nearly all actives have a fitted effect of over 50% in size; note: potency is the fitted concentration of half-maximal effect)
# In short: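 20 nM human CYP3A4 with 25 uM Luciferin-PPXE (at KM) in 200 mM KPO4, preincubated 10 min with compound; NADPH regeneration started a 60 min RT reaction. Luciferin detected by luminescence, normalized to 57 uM ketoconazole as full inhibition.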
# [5] = qHTS Assay for Lipid Storage Modulators (AID 1519; calls by dose curve); conditions: Drosophila S3 cells, BODIPY lipid droplet/cell ratio, laser cytometry, cells loaded with oleic acid
# In short: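 Cells seeded at 5,000 per well were treated with compounds over a concentration series and loaded with oleic acid (400 uM, as added). Lipid droplet fluorescence (488 nm excitation, 500-530 nm channel) was read by laser-scanning cytometry and normalized to 20 uM Triacsin C.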
# [6] = NFAT Signaling Pathway (AID 444); conditions: Jurkat NFAT-bla M1, carbachol, beta-lactamase ratio, 5 h; at 17.2 µM (top of the series);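 note: carbachol stimulus at about its EC50 of 1 µM final; % is set by controls: 0 for no effect and ±100 for the full control effect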
# In short: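 Jurkat cells with NFAT-driven β-lactamase reporter and co-expressed M1 receptor, stimulated with carbachol (final 1 uM, ~EC50), compound titration, 5 h at 37 °C. CCF4 loaded 1 h at RT; 460/530 nm ratio gave %activity and AC50.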
# [7] = Stat Signaling Pathway (AID 446);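 note: ME-180 cervical cancer cells given 40 pM IL-6 alongside compound; SIE-controlled beta-lactamase reporter measured as 460/530 nm FRET emission ratio; % is set by controls: 0 for no effect and ±100 for the full control effect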
# In short: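 Reporter line: ME-180 cervical carcinoma, SIE-beta-lactamase. Treatment: compound with 40 pM IL-6, 5 hrs, 37 C, in low-serum OPTI-MEM with 10 mM HEPES pH 7.3. Detection: 460/530 nm fluorescence.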
# [8] = biological target: Glucocorticoid receptor (Homo sapiens) (UniProt P04150); assay: GR-EFC Redistribution (AID 451; calls by dose curve; note: potency is the fitted concentration of half-maximal effect); conditions: CHO-K1 GR-EFC translocation, beta-gal luminescence, 2 h
# In short: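 CHO-K1 cells expressing nuclear EA and GR-ED fragments of b-gal; compounds titrated up to 46 uM final, 2 h at 37 C. GR nuclear translocation read as complemented b-gal luminescence after 1 h RT detection.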
# [9] = biological target: Cytochrome P450 3A4 (Homo sapiens) (UniProt P08684); assay: qHTS Assay for Activators of Cytochrome P450 3A4 (AID 885; active = well fitted curve in the direction sought with a large enough effect; an effect the other way counts as inactive or inconclusive; note: nearly all actives have a fitted effect of over 65% in size)
# In short: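 Signal was normalized against complete inhibition by 57 uM ketoconazole. The reaction used 20nM CYP3A4 with 25uM Luciferin-PPXE, 10-min compound preincubation and a 60-min NADPH-supported step at RT.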
# [10] = biological target: Ubiquitin carboxyl-terminal hydrolase 1 (Homo sapiens) (UniProt O94782); assay: Inhibitors of USP1/UAF1: Pilot qHTS (AID 504865; active = well fitted curve in the direction sought with a large enough effect; an effect the other way counts as inactive or inconclusive; note: nearly all actives have a fitted effect of over 35% in size; note: potency is the fitted concentration of half-maximal effect)
# In short: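 Deubiquitinase activity followed as kinetic rhodamine fluorescence release from 150 nM Ub-Rho. 1 nM USP1/UAF1 with compound, after 15 min room-temperature preincubation, in HEPES pH 7.8 buffer containing TCEP, EDTA, BSA and Tween-20.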
# [11] = AP1 Signaling Pathway (AID 357);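 note: ME-180 reporter cells stimulated with EGF at its EC50 level; % is set by controls: 0 for no effect and ±100 for the full control effect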
# In short: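 Read-out was the 460nm/530nm emission ratio (excitation 405nm) after CCF4 loading for 2.5 hours at room temperature. Cells carried an AP-1-driven beta-lactamase reporter, were stimulated with EC50 EGF plus compound for 5 hours, and AC50 values came from titrations.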
# [12] = biological target: ATP-dependent 6-phosphofructokinase (Trypanosoma brucei brucei) (UniProt O15648); assay: qHTS Assay to Find Inhibitors of T. brucei phosphofructokinase: hit validation (AID 492961; active = well fitted curve in the direction sought with a large enough effect; an effect the other way counts as inactive or inconclusive)
# In short: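 Compounds titrated; %activity normalized to 0x and 1x enzyme controls, curve-fitted. Readout: ADP-Glo luminescence after 45 min room-temperature reaction of 1.25 nM PFK, 0.1 mM ATP, 0.5 mM F6P, pH 8.0.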
# [13] = biological target: Luciferin 4-monooxygenase (Photinus pyralis) (UniProt P08659); assay: Biochemical firefly luciferase enzyme assay for NPC (AID 624030; active = well fitted curve in the direction sought with a large enough effect; an effect the other way counts as inactive or inconclusive;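 note: purified P. pyralis luciferase at 10 nM with luciferin and ATP substrate; 0% = DMSO and -100% = full luciferase inhibition by PTC124 control; nearly all actives have a fitted effect of over 70% in size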)
# In short: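 Purified P. pyralis luciferase at 10 nM in 50 mM Tris Acetate (final), luminescence read within 5 minutes of enzyme addition to compounds. Activity normalised to PTC124 versus DMSO; concentration-response curves classed by r2, magnitude and activity.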
# [14] = qHTS profiling for inhibitors of Plasmodium falciparum proliferation (AID 504749; active = well fitted curve in the direction sought with a large enough effect; an effect the other way counts as inactive or inconclusive;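 note: 0% = DMSO vehicle and full inhibition = artemisinin control; nearly all actives have a fitted effect of over 60% in size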); conditions: P. falciparum in erythrocytes, SYBR Green DNA, 72 h; at 12.8 µM (top of the series); parasite line A
# In short: (§1)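 P. falciparum-infected erythrocytes (0.3% parasitemia, 2.5% hematocrit) incubated with compound 72 h at 37 C, 5% CO2. Parasite DNA detected by SYBR Green after lysis, overnight at room temperature; normalised to 0.29 uM artemisinin and DMSO.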
# CP192 = assay: as above; conditions: P. falciparum in erythrocytes, SYBR Green DNA, 72 h; series mostly up to 28.7 µM
# In short: as §1
# CP211 = assay: as above; conditions: P. falciparum in erythrocytes, SYBR Green DNA, 72 h; series mostly up to 28.7 µM
# In short: as §1
# CP286 = assay: as above; conditions: P. falciparum in erythrocytes, SYBR Green DNA, 72 h; series mostly up to 28.7 µM
# In short: as §1
# P94_40 = assay: as above; conditions: P. falciparum in erythrocytes, SYBR Green DNA, 72 h; series mostly up to 28.7 µM
# In short: as §1
# [15] = measured here: cell count channel max response
# [16] = measured here: lipid channel max response
# Chain of 3',5'-cyclic-AMP phosphodiesterase 4B (Homo sapiens) (Q07343 whole entry, looked up): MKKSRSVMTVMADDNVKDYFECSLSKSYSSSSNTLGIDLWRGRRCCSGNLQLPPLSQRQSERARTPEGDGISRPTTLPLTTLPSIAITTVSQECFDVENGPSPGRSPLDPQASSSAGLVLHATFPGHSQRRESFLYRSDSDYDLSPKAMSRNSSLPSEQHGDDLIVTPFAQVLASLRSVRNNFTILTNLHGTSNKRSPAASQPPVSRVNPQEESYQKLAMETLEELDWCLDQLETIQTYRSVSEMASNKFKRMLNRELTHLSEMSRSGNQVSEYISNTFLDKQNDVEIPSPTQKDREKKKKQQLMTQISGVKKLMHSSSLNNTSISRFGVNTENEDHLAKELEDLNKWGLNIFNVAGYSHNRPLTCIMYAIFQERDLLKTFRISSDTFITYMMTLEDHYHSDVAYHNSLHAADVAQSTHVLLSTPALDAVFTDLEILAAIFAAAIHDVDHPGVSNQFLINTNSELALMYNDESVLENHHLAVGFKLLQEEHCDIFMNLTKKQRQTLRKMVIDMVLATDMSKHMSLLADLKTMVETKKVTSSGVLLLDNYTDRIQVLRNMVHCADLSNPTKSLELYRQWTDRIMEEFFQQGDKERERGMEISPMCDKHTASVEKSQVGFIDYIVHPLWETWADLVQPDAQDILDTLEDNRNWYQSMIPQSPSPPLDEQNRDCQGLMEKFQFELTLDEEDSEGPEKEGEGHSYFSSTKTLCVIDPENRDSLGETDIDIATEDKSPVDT
# Chain of Cytochrome P450 3A4 (Homo sapiens) (P08684 whole entry, looked up): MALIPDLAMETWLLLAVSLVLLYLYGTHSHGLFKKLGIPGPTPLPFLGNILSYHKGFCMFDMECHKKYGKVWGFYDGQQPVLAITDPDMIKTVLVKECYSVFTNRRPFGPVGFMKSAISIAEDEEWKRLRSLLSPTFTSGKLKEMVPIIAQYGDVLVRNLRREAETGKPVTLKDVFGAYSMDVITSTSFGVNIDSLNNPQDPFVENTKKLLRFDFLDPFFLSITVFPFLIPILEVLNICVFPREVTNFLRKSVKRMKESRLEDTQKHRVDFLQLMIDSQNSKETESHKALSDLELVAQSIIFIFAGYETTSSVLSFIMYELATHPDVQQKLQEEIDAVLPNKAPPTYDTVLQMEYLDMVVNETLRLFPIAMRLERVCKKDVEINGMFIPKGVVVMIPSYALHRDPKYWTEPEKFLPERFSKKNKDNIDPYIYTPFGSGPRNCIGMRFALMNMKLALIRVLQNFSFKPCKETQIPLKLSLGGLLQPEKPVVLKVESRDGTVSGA
# Chain of Glucocorticoid receptor (Homo sapiens) (P04150 whole entry, looked up, the tested form may be a part): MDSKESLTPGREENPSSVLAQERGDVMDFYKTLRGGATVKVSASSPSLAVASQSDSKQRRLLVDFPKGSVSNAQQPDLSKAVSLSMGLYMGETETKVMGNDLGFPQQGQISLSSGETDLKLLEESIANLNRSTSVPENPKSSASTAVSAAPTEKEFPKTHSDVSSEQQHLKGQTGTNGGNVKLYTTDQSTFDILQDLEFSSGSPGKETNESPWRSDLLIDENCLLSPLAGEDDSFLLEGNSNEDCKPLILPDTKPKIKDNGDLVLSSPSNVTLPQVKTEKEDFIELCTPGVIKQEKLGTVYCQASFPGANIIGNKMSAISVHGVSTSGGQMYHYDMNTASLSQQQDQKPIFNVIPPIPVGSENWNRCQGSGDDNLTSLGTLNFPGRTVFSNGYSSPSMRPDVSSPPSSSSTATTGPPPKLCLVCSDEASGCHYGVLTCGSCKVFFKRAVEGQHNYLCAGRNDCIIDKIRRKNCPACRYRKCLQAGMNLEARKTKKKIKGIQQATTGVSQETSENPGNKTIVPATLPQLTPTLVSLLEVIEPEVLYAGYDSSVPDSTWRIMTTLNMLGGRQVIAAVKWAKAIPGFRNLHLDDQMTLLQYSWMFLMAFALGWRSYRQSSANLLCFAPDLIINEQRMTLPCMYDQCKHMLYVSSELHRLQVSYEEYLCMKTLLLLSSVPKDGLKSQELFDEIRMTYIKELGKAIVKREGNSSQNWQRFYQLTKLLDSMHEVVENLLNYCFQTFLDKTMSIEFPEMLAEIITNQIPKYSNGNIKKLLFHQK
# Chain of Ubiquitin carboxyl-terminal hydrolase 1 (Homo sapiens) (O94782 whole entry, looked up): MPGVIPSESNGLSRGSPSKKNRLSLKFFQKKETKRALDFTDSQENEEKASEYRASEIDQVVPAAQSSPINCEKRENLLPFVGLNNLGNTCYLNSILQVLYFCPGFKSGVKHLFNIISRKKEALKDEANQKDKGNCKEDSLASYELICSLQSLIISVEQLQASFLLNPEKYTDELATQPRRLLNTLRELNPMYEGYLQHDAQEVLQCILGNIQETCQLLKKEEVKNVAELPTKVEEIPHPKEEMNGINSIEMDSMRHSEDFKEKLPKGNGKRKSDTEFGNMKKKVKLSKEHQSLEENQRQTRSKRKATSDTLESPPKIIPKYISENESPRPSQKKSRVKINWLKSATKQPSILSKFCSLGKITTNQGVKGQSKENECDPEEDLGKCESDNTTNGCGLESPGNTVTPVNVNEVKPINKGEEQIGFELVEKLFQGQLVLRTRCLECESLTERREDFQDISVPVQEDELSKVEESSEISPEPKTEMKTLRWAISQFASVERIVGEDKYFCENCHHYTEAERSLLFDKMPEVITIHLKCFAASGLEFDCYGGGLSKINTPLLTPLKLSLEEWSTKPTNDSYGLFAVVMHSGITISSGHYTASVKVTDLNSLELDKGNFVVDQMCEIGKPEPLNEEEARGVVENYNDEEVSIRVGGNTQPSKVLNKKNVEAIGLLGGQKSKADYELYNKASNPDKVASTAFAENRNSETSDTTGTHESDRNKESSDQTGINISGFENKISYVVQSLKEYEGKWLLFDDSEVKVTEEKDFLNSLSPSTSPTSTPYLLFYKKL
# Chain of ATP-dependent 6-phosphofructokinase (Trypanosoma brucei brucei) (O15648 whole entry, looked up): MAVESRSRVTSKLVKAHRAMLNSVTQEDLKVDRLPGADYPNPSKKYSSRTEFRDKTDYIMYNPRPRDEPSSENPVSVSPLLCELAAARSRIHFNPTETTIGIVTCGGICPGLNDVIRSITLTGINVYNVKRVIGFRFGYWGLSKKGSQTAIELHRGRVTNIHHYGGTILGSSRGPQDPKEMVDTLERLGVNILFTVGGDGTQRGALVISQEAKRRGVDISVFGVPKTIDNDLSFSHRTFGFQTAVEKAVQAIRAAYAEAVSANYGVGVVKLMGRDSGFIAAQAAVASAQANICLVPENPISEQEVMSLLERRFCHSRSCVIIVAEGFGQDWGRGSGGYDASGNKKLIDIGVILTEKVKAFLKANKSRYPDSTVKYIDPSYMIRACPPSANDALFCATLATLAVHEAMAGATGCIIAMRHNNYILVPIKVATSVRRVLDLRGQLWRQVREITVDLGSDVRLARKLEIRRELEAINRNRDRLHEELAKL
# Chain of Luciferin 4-monooxygenase (Photinus pyralis) (P08659 whole entry, looked up): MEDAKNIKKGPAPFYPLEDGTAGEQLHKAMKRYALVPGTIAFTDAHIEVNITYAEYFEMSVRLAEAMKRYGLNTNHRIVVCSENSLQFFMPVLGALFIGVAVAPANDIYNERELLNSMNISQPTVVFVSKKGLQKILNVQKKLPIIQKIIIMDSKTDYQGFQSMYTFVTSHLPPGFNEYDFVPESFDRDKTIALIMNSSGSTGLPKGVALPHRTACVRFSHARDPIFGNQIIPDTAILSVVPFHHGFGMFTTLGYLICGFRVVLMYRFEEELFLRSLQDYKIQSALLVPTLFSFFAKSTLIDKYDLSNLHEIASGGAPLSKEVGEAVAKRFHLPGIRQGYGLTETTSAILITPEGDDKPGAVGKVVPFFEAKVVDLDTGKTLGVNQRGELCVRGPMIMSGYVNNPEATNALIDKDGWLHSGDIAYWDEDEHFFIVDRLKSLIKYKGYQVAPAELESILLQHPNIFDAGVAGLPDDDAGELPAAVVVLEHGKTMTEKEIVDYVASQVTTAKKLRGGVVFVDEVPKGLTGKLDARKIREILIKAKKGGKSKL
smiles,measurement,setting,value
c1cncc([C@H]2CCCCN2)c1,Potency,[1],> 46 µM (inactive)
same,outcome,[2],inactive
same,Potency,[3],inactive
same,Potency,[4],inactive
same,"activity change, negative = inhibition",[5]; at 57.5 µM (top of the series),0.698% (inactive)
same,max response,[5]; [15],18.4%
same,max response,[5]; [16],19.6%
C[C@@]12CC[C@H](O)C[C@@H]1CC[C@H]1[C@H]2CC[C@@]2(C)[C@@H](C3=CC(=O)OC3)CC[C@]12O,"activity change, negative = inhibition",[6],-74.9% (active)
same,outcome,[7],inactive
same,Potency,[1],> 20.6 µM (inactive)
same,Potency,[8],> 20.6 µM (inactive)
same,outcome,[2],inactive
same,Potency,[4],3.16 µM (active)
same,Potency,[9],inactive
same,"activity change, negative = inhibition",[5]; at 25.7 µM (top of the series),-3.39% (inactive)
same,max response,[5]; [15],-2.15%
same,max response,[5]; [16],-7.35%
same,Potency,[10],inactive
CCN(CC)C(=O)N[C@H]1C=C2c3cccc4[nH]cc(c34)C[C@@H]2N(C)C1,outcome,[11],inactive
same,outcome,[7],inactive
same,Potency,[1],> 20.6 µM (inactive)
same,Potency,[8],> 20.6 µM (inactive)
same,outcome,[2],inactive
same,Potency,[3],inactive
same,"activity change, negative = inhibition",[5]; at 25.7 µM (top of the series),-1.39% (inactive)
same,max response,[5]; [15],-15.1%
same,max response,[5]; [16],-15.7%
same,Potency,[10],35.5 µM (active)
COc1ccc(C(=O)OC2C[C@H]3CC[C@@H](C2)N3C)cc1OC (stereo partly drawn),"activity change, negative = inhibition",[6],-18.9% (inactive)
same,outcome,[7],inactive
same,Potency,[1],> 20.6 µM (inactive)
same,Potency,[8],> 20.6 µM (inactive)
same,outcome,[2],inactive
same,Potency,[3],inactive
same,"activity change, negative = inhibition",[5]; at 25.7 µM (top of the series),0.262% (inactive)
same,max response,[5]; [15],-3.69%
same,max response,[5]; [16],-3.27%
same,Potency,[10],inactive
COc1cc2c(c(OC)c1OC)-c1ccc(O)c(=O)cc1[C@@H](NC(C)=O)CC2,Potency,[1],> 46 µM (inactive)
same,Potency,[8],> 46 µM (inactive)
same,outcome,[2],inactive
same,"activity change, negative = inhibition",[5]; at 57.5 µM (top of the series),3.54% (inactive)
same,max response,[5]; [15],16.1%
same,max response,[5]; [16],20.6%
C[C@@H]1O[C@H](O[C@H]2C[C@@H](O)[C@@]3(CO)[C@H]4[C@@H](O)C[C@]5(C)[C@@H](C6=CC(=O)OC6)CC[C@]5(O)[C@H]4CC[C@]3(O)C2)[C@@H](O)[C@H](O)[C@@H]1O,"activity change, negative = inhibition",[6],-76.3% (active)
same,outcome,[2],inactive
same,"activity change, negative = inhibition",[5]; at 25.7 µM (top of the series),-0.396% (inactive)
same,max response,[5]; [15],-4.59%
same,max response,[5]; [16],-4.25%
CN[C@@H](C)[C@H]1CC[C@@H](N)[C@@H](O[C@@H]2[C@@H](O)[C@@H](O[C@H]3OC[C@@](C)(O)[C@@H](NC)[C@@H]3O)[C@H](N)C[C@@H]2N)O1 (tested in a mixture with another compound),outcome,[11],inactive
same,outcome,[7],inactive
same,outcome,[2],inactive
same,Potency,[3],inactive
same,"activity change, negative = inhibition",[5]; at 25.7 µM (top of the series),-2.96% (inactive)
same,max response,[5]; [15],-4.43%
same,max response,[5]; [16],-11.6%
same,Potency,[12],inactive
same,Potency,[10],inactive
same,Potency,[13],inactive
same,"activity, negative = inhibition",[14],3.71% (inactive)
same,Potency,CP192,inactive
same,Potency,CP211,inactive
same,Potency,CP286,inactive
same,Potency,P94_40,inactive
CC(C)[C@@]1(NC(=O)[C@@H]2C[C@H]3c4cccc5[nH]cc(c45)C[C@@H]3N(C)C2)O[C@]2(O)[C@H]3CCCN3C(=O)[C@H](Cc3ccccc3)N2C1=O,outcome,[11],inactive
same,outcome,[7],inactive
same,Potency,[1],> 20.6 µM (inactive)
same,Potency,[8],> 20.6 µM (inactive)
same,outcome,[2],inactive
same,Potency,[3],inactive
same,"activity change, negative = inhibition",[5]; at 25.7 µM (top of the series),-1.27% (inactive)
same,max response,[5]; [15],6.35%
same,max response,[5]; [16],5.89%
same,Potency,[10],inactive
C[C@@H]1O[C@H](O[C@@H]2CC[C@@]3(C=O)[C@H]4CC[C@@]5(C)[C@@H](C6=CC(=O)OC6)CC[C@@]5(O)[C@@H]4CC[C@]3(O)C2)C[C@H](O)[C@@H]1O,Potency,[1],> 20.6 µM (inactive)
same,Potency,[8],> 20.6 µM (inactive)
same,outcome,[2],inactive
same,Potency,[3],inactive
same,Potency,[9],inactive
same,"activity change, negative = inhibition",[5]; at 25.7 µM (top of the series),-0.93% (inactive)
same,max response,[5]; [15],-14.4%
same,max response,[5]; [16],-15.6%
same,Potency,[10],inactive
